Rows were chosen to be rich in hits. Some 7.9% of all compounds tested hit in one or more screens of this group.
HCMV antiviral = inhibitors of human cytomegalovirus | 4.5% of 410,000 active | activity change, negative = inhibition, % at 57.5 µM | AID 1259415 | HFF cells, HCMV-luciferase reporter, 72 h; stronger effect = lower value; in the data active = activity change below about -60%; inconclusive = no clear call, values can overlap the other calls; inactive = above about -39%
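Inhibition of viral replication was scored as loss of reporter luminescence in HFFs infected with HCMV-luciferase (MOI 1 PFU/cell) for 72 h; compounds tested at 2 doses, normalized to buffer and Salinomycin controls.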
MARV entry inh = blocks Marburg virus binding to or entry into cells; 1.8% of 300,000 active; AID 540276; Potency, µM (top dose mostly 37.8 µM), for the others: top-dose activity change, negative = inhibition, usual class: inhibitors; Marburg virus pseudotyped entry inhibition, cell reporter; calls by dose curve; tested in HEK293 cells; also: potency is read from the fitted curve at half-maximal effect
FMDV antiviral = antivirals against foot and mouth disease virus. FMDV antiviral cell-based qHTS. Potency, µM (series often up to 57.9 µM), for inactives: top-dose activity change, negative = inhibition, usual class: inhibitors. 1.2% of 410,000 active; calls by dose curve; tested in HEK293T cells; also: read-out not given here; potency is read from the fitted curve at half-maximal effect; nearly all actives have a fitted effect of over 45% in size
Lassa entry inh = inhibitors of Lassa virus binding or cell entry; Lassa virus pseudotype entry inhibition, cell reporter; Potency, µM (series often up to 37.9 µM), for inactives: top-dose activity change, negative = inhibition, usual class: inhibitors; 1.2% of 300,000 active; AID 540256; calls by dose curve; tested in HEK293 cells; also: potency is read from the fitted curve at half-maximal effect; nearly all actives have a fitted effect of over 50% in size
HCV inh = blocks hepatitis C virus; 3.4% of 340,000 active; Huh7.5.1 HCVcc-Cre infection, luciferase reporter, 44 h; AID 651820; Potency, µM (highest dose often 41.8 µM), inactives show at the highest dose activity change, negative = inhibition, usual class: inhibitors; active = well fitted inhibition curve with a large enough effect; inconclusive = small, poorly fitted or top-dose-only effect, or another doubt; inactive = no such curve, though single readings can be large or run the other way; also: potency is read from the fitted curve at half-maximal effect
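Cells seeded at 1,000/well and cultured 4 h, then compounds added followed by HCVcc-Cre virus (~0.5 moi). After 44 h further culture, luciferase substrate was added, plates held 15 min at room temperature, and luminescence read for 15 sec.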
* marks the source's active call; other numbers are inactive results; [ ] = dose if it differs, or a comment. % is scaled to controls: 0 for no effect and ±100 for the full control effect.

How did O=C1NCCN/C1=C\C(=O)c1cccc(Br)c1 do in these assays?
HCMV antiviral: 37; FMDV antiviral: 61%; HCV inh: -10%

Results for Cc1ccc(N(C)C(=O)C2CCN(S(=O)(=O)c3cn(C)cn3)CC2)cc1 ?
HCMV antiviral: 12; FMDV antiviral: 4%; Lassa entry inh: 8%[46.1 µM]

Results for CS(=O)(=O)N1CCN(CC(=O)NC2CCCCC2)CC1 ?
HCMV antiviral: -12; MARV entry inh: 5%[46.1 µM]; FMDV antiviral: -7%; Lassa entry inh: 7%; HCV inh: 4%

Results for Cc1cc(Sc2ncnc(N)c2[N+](=O)[O-])ncn1 ?
MARV entry inh: inconclusive; FMDV antiviral: 20µM*; Lassa entry inh: 11µM*; HCV inh: inconclusive

What do the screens show for `Cc1cccc(N2CCN(C(=O)CSCc3c(C)noc3C)CC2)c1C`?
MARV entry inh: inconclusive; FMDV antiviral: inconclusive; Lassa entry inh: inconclusive; HCV inh: 4µM*

How did CCN1C(=O)[C@H]2[C@H]3[C@H](O)[C@H](O)C/C(=N\NC(=O)OCc4ccccc4)[C@@H]3CC[C@H]2C1=O do in these assays?
MARV entry inh: -8%[14.2 µM]

How did CCc1cccc(C)c1NC(=S)NCc1ccc2[nH]c(C)cc2c1 do in these assays?
HCMV antiviral: 22; MARV entry inh: -32%; FMDV antiviral: 12%; Lassa entry inh: inconclusive; HCV inh: inconclusive

What do the screens show for `CCOC(=O)C1=C(COC(=O)CCOc2ccc(OC)cc2)NC(=O)NC1C` (stereo not drawn)?
HCMV antiviral: 34; FMDV antiviral: 2%; HCV inh: 9%

What do the screens show for `Cc1oc(-c2ccc(C(=O)Nc3cccc(C(F)(F)F)c3)cc2)nc1CSc1ccccc1`?
HCMV antiviral: -98*; FMDV antiviral: inconclusive; Lassa entry inh: -15%[46.1 µM]

How did O=C(CCCCCNC(=O)N1CCn2c1nc1ccccc12)NCc1ccccc1 do in these assays?
HCMV antiviral: -36; FMDV antiviral: -21%; HCV inh: -26%

Results for CSc1nc(NCc2ccco2)c2ccccc2n1 ?
HCMV antiviral: inconclusive; MARV entry inh: -22%; FMDV antiviral: inconclusive; Lassa entry inh: 2%; HCV inh: -26%

What do the screens show for `Cc1ccc(NC(=O)c2oc3ccc(S(=O)(=O)N4CCCCC4)cc3c2C)cc1C`?
HCMV antiviral: 13; FMDV antiviral: inconclusive; Lassa entry inh: -14%[46.1 µM]

Results for C/C(=N\NC(=O)c1nnn(-c2nonc2N)c1CN1CCc2ccccc21)c1ccccc1O ?
HCMV antiviral: -98*; FMDV antiviral: 5%; HCV inh: inconclusive

How did CSc1ccc(C2c3c(oc4ccc(F)cc4c3=O)C(=O)N2c2ccc(C)cn2)cc1 (stereo not drawn) do in these assays?
HCMV antiviral: 7; MARV entry inh: 9%[46.1 µM]; FMDV antiviral: 20%; Lassa entry inh: -8%[46.1 µM]

Results for Cc1ccccc1-n1nc(C(=O)c2cccs2)cc(-c2nc3ccccc3[nH]2)c1=N ?
HCMV antiviral: 2; MARV entry inh: inconclusive; FMDV antiviral: -10%; Lassa entry inh: -7%; HCV inh: 10µM*

How did CCN(Cc1ccccc1)S(=O)(=O)c1ccc(C(=O)N(CCCN(C)C)c2nc3c(C)c(C)ccc3s2)cc1 do in these assays?
HCMV antiviral: -16; MARV entry inh: 6.3µM*; FMDV antiviral: -14%; Lassa entry inh: 2.8µM*; HCV inh: 13µM*

What do the screens show for `Cc1ccc(C2CC2c2n[nH]c(=S)n2-c2ccc(C)cc2)cc1` (stereo not drawn)?
HCMV antiviral: -8; MARV entry inh: -11%; FMDV antiviral: 5%; Lassa entry inh: inconclusive; HCV inh: 25µM*

Results for C=CC1=C2C=C(C3CC3)N(CCCOC(C)C)C=C2C(=O)C(C)(OC(=O)c2ccco2)C1=O (stereo not drawn) ?
MARV entry inh: -14%[14.2 µM]

How did COc1ccc(Cl)cc1Nc1sc(C(=O)c2ccccc2)c(N)c1C(=O)Nc1ccccc1 do in these assays?
HCMV antiviral: -3; FMDV antiviral: inconclusive; Lassa entry inh: -21%[46.1 µM]

What do the screens show for `O=C(O)/C=C/C(=O)Nc1ccccc1-c1ccccc1NC(=O)/C=C/C(=O)O`?
HCMV antiviral: -15; MARV entry inh: 3%; FMDV antiviral: -4%; Lassa entry inh: inconclusive; HCV inh: 26%

Results for Cc1c(C(=O)NCc2ccc(Cl)c(Cl)c2)sc(=O)n1Cc1ccc(C(=O)N(C)C)cc1 ?
HCMV antiviral: -69*; FMDV antiviral: inconclusive

How did CCN(CC)S(=O)(=O)c1ccc(N2CCOCC2)c(NC(=S)NC(=O)c2ccco2)c1 do in these assays?
HCMV antiviral: 0; MARV entry inh: inconclusive; FMDV antiviral: -30%; Lassa entry inh: inconclusive; HCV inh: inconclusive

How did Clc1cccc(N/N=C/c2ccc(N3CCOCC3)cc2)c1 do in these assays?
HCMV antiviral: -27; MARV entry inh: 17%; FMDV antiviral: 28%; Lassa entry inh: 12%; HCV inh: -28%

How did CCc1cccc2c(=O)c(C(=O)NCCN3CCOCC3)c[nH]c12 do in these assays?
HCMV antiviral: 15; MARV entry inh: 8%; FMDV antiviral: 3%; Lassa entry inh: -8%; HCV inh: 10µM*

Results for C/C(=C\COc1cc(=O)[nH]c2ccccc12)CCC(O)C(C)(C)O (stereo not drawn) ?
HCMV antiviral: 32; FMDV antiviral: -21%; HCV inh: 0.32µM*

Results for CC(=O)N1CCC2(CC1)C/C(=N\NC(=S)Nc1ccccc1F)c1cc(O)ccc1O2 ?
HCMV antiviral: -82*; MARV entry inh: inconclusive; FMDV antiviral: -4%; Lassa entry inh: inconclusive; HCV inh: inconclusive

How did Cc1ccc(NC(=O)c2ccc([N+](=O)[O-])s2)cc1S(=O)(=O)N1CCOCC1 do in these assays?
HCMV antiviral: -94*; MARV entry inh: inconclusive; FMDV antiviral: inconclusive; Lassa entry inh: inconclusive; HCV inh: inconclusive

How did CCOc1ccc(NC(=O)c2ccc(OCC3CCCO3)cc2)cc1S(=O)(=O)N(CC)CC (stereo not drawn) do in these assays?
HCMV antiviral: 0; MARV entry inh: -39%; FMDV antiviral: inconclusive; Lassa entry inh: -2%; HCV inh: inconclusive

What do the screens show for `Cc1cccc(C)c1-n1nnnc1C(c1ccnc2ccccc12)N(Cc1ccccc1)Cc1ccccc1` (stereo not drawn)?
HCMV antiviral: -72*; FMDV antiviral: -10%

How did CCCCOC(=O)Nc1cc(Cl)ccc1C do in these assays?
HCMV antiviral: -81*; MARV entry inh: 3%[46.1 µM]; FMDV antiviral: 2%; Lassa entry inh: 6%; HCV inh: -10%

Results for COc1cccc(Cn2c(NCc3ccco3)nc3c2c(=O)n(C)c(=O)n3C)c1 ?
HCMV antiviral: -98*; MARV entry inh: inconclusive; FMDV antiviral: inconclusive; Lassa entry inh: inconclusive; HCV inh: inconclusive

What do the screens show for `COc1ncccc1-c1ccc2nncn2c1`?
HCMV antiviral: 7; FMDV antiviral: 6%

How did CCCCC(=O)NCCNc1nc2c(c(=O)n(C)c(=O)n2C)n1Cc1ccccc1 do in these assays?
HCMV antiviral: 39; MARV entry inh: inconclusive; FMDV antiviral: -9%; Lassa entry inh: -3%; HCV inh: -9%

What do the screens show for `C=C(CCC(=O)c1ccccc1)C(=O)c1ccccc1`?
HCMV antiviral: -81*; MARV entry inh: inconclusive; FMDV antiviral: inconclusive; Lassa entry inh: inconclusive; HCV inh: inconclusive

What do the screens show for `COc1ccc(S(=O)(=O)NC2CC(=O)N(c3ccc4c(c3)OCCO4)C2)cc1` (stereo not drawn)?
HCMV antiviral: -12; MARV entry inh: 6%[46.1 µM]; FMDV antiviral: -2%; Lassa entry inh: 11%; HCV inh: 5%

Results for Cc1ccc(S(=O)(=O)N2CCCCC2)cc1NCC(=O)Nc1ccc(Br)cc1F ?
HCMV antiviral: -86*; FMDV antiviral: inconclusive
